These results are taken from PubChem BioAssay AID431 (Sanford-Burnham Center for Chemical Genomics, 2006).

Out of some 63,000 compounds screened, about 1,100 (1.7%) were called active.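 How the source made its calls: active means compounds whose percent cytotoxicity in the single-dose primary screen, scaled between solvent and toxic-drug controls, exceeds 50; inactive means the rest.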 The full list was thinned out, with actives kept by preference. Potency and affinity values are given separately.

The assay is described as follows: cytotoxicity in KRAS-transformed pancreatic duct cells, primary screen, cell-based, fluorescence, HTS (AID 431).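 Further: 0% = DMSO solvent wells and 100% = doxorubicin-treated wells.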 To be noted: HPDE-C7K KRASV12 cells, Alamar Blue viability, 48 h; at 10 µM; active compounds read high.
Turning to `COC(=O)c1c(NC(=O)CSc2nc3c(c(=O)n(C)c(=O)n3C)n2C(C)C)sc(C)c1C`, the cytotoxicity is -14% (inactive).
Regarding `CCCSc1nnc(NC(=O)c2sc3nc(-c4cccs4)ccc3c2N)s1`, the cytotoxicity is 22.7% (inactive).
`COc1cc(-c2c(C#N)c(N)nc3c2CCCC3)ccc1O`: the cytotoxicity was -23.5% (inactive).
Under `O=S(=O)(O)c1nc2ccccc2n1CCOc1ccccc1` stands 5.6% (inactive).
Under `Cc1ccc(-n2ncc3c(N4CCCC4)ncnc32)c(C)c1` stands 1.2% (inactive); under `COc1ccc(N2CC(C(=O)NC3CC(C)(C)NC(C)(C)C3)CC2=O)cc1` (centres undefined), -5% (inactive); under `Nc1c(C(=O)NC2CCCC2)sc2nc(-c3cccs3)ccc12`, 12.2% (inactive).
Under `COc1ccccc1N(CC(=O)N1CCCCCC1)S(C)(=O)=O` stands -11.5% (inactive).
In the case of `CCOC(=O)C1CCCN(CCC(C)c2ccccc2)C1` (centres undefined), the cytotoxicity is 20.5% (inactive).
For the molecule `COc1cc(S(=O)(=O)N2CCN3CCCC3C2)ccc1-n1cnnn1` (centres undefined), the cytotoxicity was 6.5% (inactive).
For `c1ccc(N2CCOCC2)c(Nc2nc3ccccc3n3cnnc23)c1` the value was 0.7% (inactive); for `COC(=O)c1ccc(C)c(NS(=O)(=O)c2ccc3c(c2)OCCO3)c1`, 59.3% (active).
For `COc1ccc(C(=O)CSc2nnc(-c3ccco3)n2C)cc1` the value was 5.8% (inactive); for `Cc1cccc2cc(C(c3nnnn3CC3CCCO3)N3CCCC4(CCCCC4)C3)c(=O)[nH]c12` (centres undefined), -12.9% (inactive).
As to `c1csc(-c2cnc3ccccc3n2)c1`, the cytotoxicity was 3.7% (inactive).
On to `Cc1cccc2cc(C(c3nnnn3CC3CCCO3)N3CCc4ccccc4C3)c(=O)[nH]c12` (centres undefined), for which the cytotoxicity was -7.5% (inactive).
Under `CN(C)Cc1c(O)ccc2occ(C(=O)c3ccccc3)c12` stands 6.6% (inactive).
As to `COC(=O)c1sc(N)c(C(=O)OC)c1COC(=O)c1c(C)noc1C`, the cytotoxicity is 56.4% (active).
For `O=C(Nc1ccc2c(c1)oc1ccccc12)c1cccnc1` the value was 53.2% (active); for `CCc1ccc(NC(=O)C2CC=CCC2C(=O)O)cc1` (centres undefined), -3.7% (inactive).
Take `Cn1c(N2CCN(c3ccccn3)CC2)nc2c1c(=O)n(Cc1ccccc1Cl)c(=O)n2C`: the cytotoxicity was 3.4% (inactive).
On to `COC(=O)c1c(C)[nH]c(C(=O)C(C)Sc2nnc(-c3cc(OC)c(OC)c(OC)c3)o2)c1C` (centres undefined), for which the cytotoxicity was 11.4% (inactive).
Turning to `COc1ccc(CCn2c(C)ccc2C)cc1OC`, the cytotoxicity is -8.8% (inactive).
Under `CCOC(=O)N1CCC(=C2c3ccc(Cl)cc3CCc3cccnc32)CC1` stands 90.6% (active).
With `OC(CN1CCOCC1)CN(c1ccccc1)c1ccccc1` (centres undefined), the cytotoxicity is -10.7% (inactive).
For `O=C(Nc1ccccc1)c1ccc(S(=O)(=O)NCc2ccco2)cc1` the value was -6.4% (inactive).
For `C=CCn1c(SCC(=O)NCc2ccco2)nc2sc3c(c2c1=O)CCCCC3` the value was 6% (inactive); for `C[C@]12CC[C@@H]3c4ccc(OC(=O)c5ccccc5)cc4CC[C@H]3[C@@H]1CC[C@@H]2O`, 54.4% (active); for `Cc1ccc2nc(-c3ccccn3)oc2c1`, 9.5% (inactive).
Turning to `CCOC(=O)CSC1=C(C#N)C(c2ccc(C)o2)CC(=O)N1` (centres undefined), the cytotoxicity is 67.9% (active).
For `COc1ccc(CCNC(=O)c2nonc2N)cc1OC` the value was 0.1% (inactive).
With `O=C(CCN1C(=O)C2C3C=CC(C3)C2C1=O)NCc1cccnc1` (centres undefined), the cytotoxicity is -6.8% (inactive).
In the case of `O=C(Nc1nccs1)c1ccc(COc2ccccc2Br)o1`, the cytotoxicity is 51% (active).
Under `CCCCn1c(SCN2C(=O)c3ccccc3C2=O)nc2cc(S(N)(=O)=O)ccc21` stands -14.9% (inactive); under `COc1ccc(CCNc2nnc(Sc3nnnn3-c3ccccc3)s2)cc1OC`, 68.8% (active); under `Cc1nn(-c2ccccc2)c(OC(=O)c2cccs2)c1S(=O)(=O)c1ccccc1`, 1.2% (inactive).
As to `CN(C1CCCCC1)S(=O)(=O)c1ccc(NC(=O)C2CCCCC2C(=O)O)cc1` (centres undefined), the cytotoxicity is -5.7% (inactive).
On to `CCCN(CCC)S(=O)(=O)c1ccc(C(=O)Nc2nnc(CSC)o2)cc1`, for which the cytotoxicity is 2.7% (inactive).
For `COc1ccc(OC)c(-n2cnc3cc(C(=O)O)ccc32)c1` the value was -15.9% (inactive); for `COC(=O)c1ccc(N=c2sc(C(=O)OC)cc(=O)n2C)cc1`, -16.7% (inactive); for `CN(C)c1ccc(CN2CCCC(O)C2)cc1` (centres undefined), 4.1% (inactive).
For `CCc1nc(NC2CCCCC2)c(C#N)c2c1COC(C)(C)C2` the value was 62% (active); for `COc1cccc(NC2=NC3(CCCCC3)N=C(N)N2)c1`, -1.1% (inactive).
On to `O=C(NCc1ccco1)c1cccc(NC(=O)c2ccccc2)c1`, for which the cytotoxicity was 33.2% (inactive).
Take `COc1ccc(CCNS(=O)(=O)c2cccc(F)c2)cc1OC`: the cytotoxicity was -5.1% (inactive).
For `Cc1ccc(C)c(Oc2nnnn2-c2ccccc2)c1` the value was -2.3% (inactive).
Under `CC1CCc2cc(F)ccc2N1C(=O)CCC(=O)O` (centres undefined) stands -12.5% (inactive).
Consider `c1csc(CSc2nc3ccccc3s2)c1`, for which the cytotoxicity was -17.1% (inactive).
As for `CCn1nnnc1SCCSc1nnnn1CC`, the cytotoxicity is 9.6% (inactive).
For `CCCC(=O)N1CCN(c2ccc(C(=O)c3ccc(OC)c(Br)c3)cc2F)CC1` the value was 62.5% (active); for `CC(=O)c1cccc(NC(=O)NC(C)c2ccncc2)c1` (centres undefined), -4.4% (inactive); for `c1ccc2nc(N3CCOCC3)c(N3CCOCC3)nc2c1`, -2.3% (inactive).
Regarding `Cc1ccc(-c2cc(C(=O)N3CCN(c4ncccn4)CC3)c3ccccc3n2)cc1`, the cytotoxicity was 58.8% (active).
Under `CC(C)(C)SCCNC(=O)COc1ccc(Cl)cc1` stands 7.6% (inactive); under `COC(=O)c1ccc(CN2C(=O)NC3(CCCCC3C)C2=O)o1` (centres undefined), 3.4% (inactive); under `Cc1ccccc1-c1nc(CS(=O)(=O)CC(=O)NCc2ccc3c(c2)OCO3)c(C)o1`, 14.4% (inactive).
`COc1cc(C(=O)Nc2cccc(-c3nc4cc(C)ccc4o3)c2)cc(OC)c1OC`: the cytotoxicity was 43.8% (inactive).
Under `COC(=O)c1coc(-c2ccc(C)cc2)c1C(=O)OC` stands -19.4% (inactive); under `CCOC(=O)C1CCN(c2cc(=O)n(Cc3ccc(F)cc3)c(=O)[nH]2)CC1`, -12.8% (inactive).
`COc1ccc(NC(=O)N2CCCC(c3nc(-c4ccc(C(C)C)cc4)no3)C2)cc1` (centres undefined): the cytotoxicity was 65.6% (active).
As for `COc1ccc(CCNC(=O)C2CCN(S(=O)(=O)c3cc(OC)ccc3OC)CC2)cc1`, the cytotoxicity was 2.3% (inactive).
`Cc1cccc(CN2CCN(C(=O)c3ccccc3F)CC2)c1`: the cytotoxicity is -6.8% (inactive).
On to `CC(=O)C1=C(C)OC(N)=C(C#N)C1c1ccco1` (centres undefined), for which the cytotoxicity is -7.5% (inactive).
For `CCOC(=O)c1ccc(-n2[nH]c(-c3ccccc3)cc2=O)cc1` the value was 58.5% (active); for `CCOC(=O)c1ccc(NC(=O)c2nn(CC)cc2Br)cc1`, 0.8% (inactive).
With `O=C(CSc1nnc(-c2ccccn2)n1Cc1ccccc1)N1CCCC1`, the cytotoxicity is -3% (inactive).
Under `Cc1cccc(S(=O)(=O)c2c(N)n(/N=C/c3cccnc3)c3nc4ccccc4nc23)c1` stands 23.4% (inactive); under `CNCCCN1c2ccccc2CCc2ccccc21`, 17.5% (inactive); under `Cc1ccc(-n2c(SCC(=O)Nc3ccc4c(c3)OCO4)nnc2-c2ccoc2C)cc1`, 17% (inactive).
For the molecule `O=C1CSC(=S)N1c1cccnc1`, the cytotoxicity is -10.8% (inactive).
Under `COc1ccc(OC)c(S(=O)(=O)NCc2cn3c(C)csc3n2)c1` stands -5.8% (inactive); under `COc1ccc(N=C2SC(C(=O)Nc3ccc4c(c3)OCO4)CC(=O)N2C)cc1` (centres undefined), -25% (inactive).
On to `O=C(Nc1ccc(-c2nc3ncccc3o2)cc1)c1ccco1`, for which the cytotoxicity is -8.5% (inactive).
For `O=C(c1ccc(Cl)cc1)N1CCCOC1`, the cytotoxicity was 0.8% (inactive).
For `O=C(c1ccncc1)c1ccc(Br)cc1` the value was 1.4% (inactive).
As to `Cc1nn(-c2ccccc2)c(C)c1C(=O)OCC(=O)Nc1ccc2c(c1)OCO2`, the cytotoxicity was -6.3% (inactive).
As to `Cc1ccc(-c2csc3nc(C)n(-n4c(C)ccc4C)c(=O)c23)o1`, the cytotoxicity was 10.3% (inactive).
For `Cc1ccc2oc(-c3cccc(NC(=O)C4CCCO4)c3)nc2c1` (centres undefined) the value was 3.3% (inactive).
Turning to `CN(C)C=Nc1ncc2c([nH]c3ccccc32)c1C#N`, the cytotoxicity is 19.8% (inactive).
Under `CCCCOC(=O)c1[nH]c2c(c1C)C(=O)CC(c1cc(OC)c(OC)c(OC)c1)C2` (centres undefined) stands 4.1% (inactive); under `CC(CC1C(C#N)=C(N)OC2=C1C(=O)CCC2)c1ccccc1` (centres undefined), -2.7% (inactive).
As to `Cc1onc(-c2ccccc2)c1C(=O)NCc1ccco1`, the cytotoxicity is 9% (inactive).
For `COc1cc(C2=NOC(C(=O)NCc3ccco3)C2)cc(OC)c1OC` (centres undefined) the value was 10.5% (inactive); for `CN(c1ccc(O)cc1)c1nc(-c2ccccc2)cs1`, 4.5% (inactive); for `CCc1[nH]nc2c1C(C(C)C)C(C#N)=C(N)O2` (centres undefined), -20.8% (inactive).
In the case of `CCOc1ccc(CNC(=O)NS(=O)(=O)c2ccc(OC)cc2)cc1`, the cytotoxicity was -11.3% (inactive).
As to `O=C(c1ccco1)N1CCN(c2ncnc3c2cnn3-c2ccccc2)CC1`, the cytotoxicity was -0.8% (inactive).
Under `Nn1c(Nc2ccccc2)nc2sc3c(c2c1=O)CCC3` stands 61.4% (active); under `CN=CC1=C(O)c2ccccc2C1=O`, -1.7% (inactive).
Regarding `CCOC(=O)Cc1csc(NC(=O)CSc2ncnc3c2cnn3-c2ccccc2Cl)n1`, the cytotoxicity was 50% (active).
Under `COc1ccc(C(=O)CSc2nnc(-c3cc4ccccc4cc3O)n2Cc2ccco2)cc1` stands 66.1% (active); under `Cc1ccc(SC(C)C(=O)NCC(C)C)cc1` (centres undefined), 0% (inactive).
Regarding `COc1cc2c3c(c1)C1(C(=O)N3C(C)(C)C=C2C)C(C#N)=C(N)Oc2cc(O)ccc21` (centres undefined), the cytotoxicity was -21.4% (inactive).
With `Cc1cc(C)cc(NS(=O)(=O)c2ccc3[nH]cc(C(=O)NCc4ccco4)c(=O)c3c2)c1`, the cytotoxicity is 42.5% (inactive).
Under `CCCc1cc(=O)n2[nH]c(-c3cc(OC)c(OC)c(OC)c3)nc2n1` stands -9.7% (inactive); under `CCc1nnc(NC(=O)c2cccc(C(=O)Nc3nnc(CC)s3)n2)s1`, 53.1% (active).
On to `N#CC1=C(N)NC(SCC(=O)Nc2ccccc2)=C(C#N)C12CCCC2`, for which the cytotoxicity is 0.4% (inactive).
`CCCCNC(=O)c1c(N)n(/N=C/c2cccnc2)c2nc3ccccc3nc12`: the cytotoxicity is 12.3% (inactive).
As for `CCOc1ccc(C2C3=C(CCCC3=O)Nc3nc(C(F)(F)F)nn32)cc1OC` (centres undefined), the cytotoxicity was 1.4% (inactive).
